Source: PubChem BioAssay (National Center for Advancing Translational Sciences (NCATS))
A selection: hits, their analogues and other compounds. The true share with any hit is near 6.5%.
Vaccinia mCherry: vaccinia inhibition (mCherry reporter) | Vaccinia virus mCherry reporter infection, fluorescence | Potency, µM (titrated, usually from 36.5 µM), for inactives: at the top dose activity change, negative = inhibition, actives largely listed as inhibitors | 310,000 compounds, 0.63% hits; calls by dose curve; tested in A549 cells; also: potency is read from the fitted curve at half-maximal effect; nearly all actives have a fitted effect of over 35% in size
MARV entry inh: inhibitors of Marburg virus binding or cell entry. Marburg virus pseudotyped entry inhibition, cell reporter. Potency, µM (top dose mostly 37.8 µM), without a hit: top-dose activity change, negative = inhibition, usual class: inhibitors. 300,000 compounds, 1.8% hits. AID 540276; calls by dose curve; tested in HEK293 cells; also: potency is read from the fitted curve at half-maximal effect
FMDV antiviral: antivirals against foot and mouth disease virus; FMDV antiviral cell-based qHTS; Potency, µM (doses to about 57.9 µM), for the others: at the highest dose activity change, negative = inhibition, usual class: inhibitors; AID 1159524; 410,000 compounds, 1.2% hits; calls by dose curve; tested in HEK293T cells; also: read-out not given here; potency is read from the fitted curve at half-maximal effect; nearly all actives have a fitted effect of over 45% in size
Lassa entry inh: Lassa virus entry inhibition | Lassa virus pseudotype entry inhibition, cell reporter | Potency, µM (series often up to 37.9 µM), inactives show at the top dose activity change, negative = inhibition, most hits filed as inhibitors | 300,000 compounds, 1.2% hits | AID 540256; calls by dose curve; tested in HEK293 cells; also: potency is read from the fitted curve at half-maximal effect; nearly all actives have a fitted effect of over 50% in size
Vaccinia Venus: inhibitors of vaccinia virus (Venus reporter) | 330,000 compounds, 0.46% hits | Potency, µM (top dose mostly 36.5 µM), inactives show top-dose activity change, negative = inhibition, hits mostly inhibitors | Vaccinia virus Venus reporter expression, fluorescence | AID 720580; calls by dose curve; tested in A549 cells; also: potency is read from the fitted curve at half-maximal effect; nearly all actives have a fitted effect of over 30% in size
HCMV antiviral: blocks human cytomegalovirus replication | activity change, negative = inhibition, % at 57.5 µM | 410,000 compounds, 4.5% hits | HFF cells, HCMV-luciferase reporter, 72 h; hits give low values | AID 1259415; in the data active = activity change below about -60%; inconclusive = no clear call, values can overlap the other calls; inactive = above about -39%
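Compounds were evaluated in HFFs infected with an HCMV luciferase reporter virus (MOI 1 PFU/cell). Luciferase in lysates collected 72 h post infection served as the replication measure.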
* hit, by the source's call; i = inactive; u = inconclusive; x = no result given; [ ] = remark or other dose. % is scaled to controls: 0 for no effect and ±100 for the full control effect.

SMILES	Vaccinia mCherry	MARV entry inh	FMDV antiviral	Lassa entry inh	Vaccinia Venus	HCMV antiviral
CCC(=O)N1CCN(c2ccc(NC(=O)c3cc4ccccc4o3)cc2Cl)CC1	u	11.2µM*	8.91µM*	u	11.2µM*	-103.6*
Cc1cc2c([nH]c3ccccc32)c2c1OC(C)(C)C=C2	-26.0%	x	56.2%	x	-26.0%	33.6
CCn1c(O)c(N=Nc2ccc3ccccc3n2)c2ccccc21	x	x	32.1%	x	x	0.0
C/C(CCC(C)C)=N\NC(=O)COc1ccccc1-c1ccccc1	-13.3%	u	-10.5%	u	-11.4%	-90.0*
COC(=O)C1=C(C)N(Cc2ccc(C(F)(F)F)cc2)C(=NCc2ccc3c(c2)OCO3)NC1c1cccc(Cl)c1 (configuration not stated)	x	x	x	x	x	-100.0*
OC(CN1CC=C(/C=C/c2ccc(Br)cc2)CC1)c1ccccc1 (configuration not stated)	u	11.2µM*	48.0%	-32.7%[46.1 µM]	-13.2%	10.0
Cc1ccccc1CN(c1ccc(C(=O)NCCC2=CCCCC2)cc1)S(C)(=O)=O	x	u	-25.0%	16.4µM*	x	-2.8
O=C1C(c2ccc(F)cc2)N(CCc2ccc(Cl)cc2)C(=O)CN1C1CCCCCC1 (configuration not stated)	-6.9%	x	-23.1%	25.6%[46.1 µM]	-4.0%	-81.9*
CCn1nc(C)cc1C(=O)NCC1Cc2cccc(-c3cccnc3)c2O1 (configuration not stated)	-16.6%	x	-25.2%	x	-14.2%	x
CCCN(CCC)CCCNC(=O)c1cc2c(=O)n(CC)c3ccccc3c2s1	-14.5%	10µM*	13.6%	u	-13.6%	159.5
S=C(NCc1ccccc1)NC1CCCc2ccccc21 (configuration not stated)	0.1%	u	5.5%	12.0%	-11.6%	-33.3
O=C(Nc1ccc(Br)cc1)c1ccc(F)c(S(=O)(=O)NC2CCCCCC2)c1	u	x	-25.3%	u	-29.8%[7.34 µM]	-98.4*
Cc1cccc(NC(=O)c2ccc3c(c2)OCCO3)c1	-9.1%	7.94µM*	-37.1%	u	-6.9%	17.8
O=C(NN=Cc1ccccc1)NN=Cc1ccccc1	-9.4%	u	30.9%	-8.6%[46.1 µM]	5.2%	43.0
CN1C(=O)CC(CC(=O)N2CCCCC2CCO)(c2cccc(F)c2)C1=O (configuration not stated)	-10.0%	x	7.6%	x	0.2%	x
COc1ccc(C)cc1NC(=O)COc1cc(=O)n(C)c2ccccc12	-9.2%	u	-18.1%	u	-13.6%	-16.4
CCCN(Cc1ccccc1)C(=O)Nc1ccc2c(c1)nnn2C	-6.1%	u	x	2.59µM*	4.0%	-0.7
CC(Sc1nnc(-c2ccccc2)n1C)C(=O)NCc1ccco1 (configuration not stated)	-8.7%	x	x	x	-15.0%	x
Cc1ccn2cc(-c3cccc([N+](=O)[O-])c3)nc2c1	-12.0%	u	-10.4%	4.47µM*	-10.0%	6.3
c1ccc(Nc2nc(NCc3ccco3)c3ccccc3n2)cc1	i	u	14.1µM*	12.6µM*	u	-66.2*
Nc1nn(-c2ccccc2)c(N)c1N=Nc1cccc(F)c1	x	x	43.3%	x	x	95.0
Oc1cccc(Nc2ncnc3sc4c(c23)CCCC4)c1	u	x	-23.5%	u	u	-9.9
CCN(CC)S(=O)(=O)c1cc(NC(=O)C2CCN(c3ncnc4sc(C)c(C)c34)CC2)ccc1Cl	u	3.55µM*	8.91µM*	u	u	-82.3*
CCOc1ccccc1NS(=O)(=O)c1c(C(=O)OC)sc2cccc(F)c12	-10.1%	x	18.7%	-13.7%[46.1 µM]	-4.5%	25.1
Cc1cccc(N2CCN(C(=O)c3ccc4nc(-c5ccco5)c(-c5ccco5)nc4c3)CC2C)c1 (configuration not stated)	x	u	25.1µM*	u	x	-36.4
Cc1ccc(CNc2ncnc(N)c2[N+](=O)[O-])cc1	-24.2%	16.5%[46.1 µM]	2.4%	x	-10.8%	-61.4*
CC(=O)NC(NC(=S)Nc1ccc(N=Nc2ccccc2)cc1)C(Cl)(Cl)Cl (configuration not stated)	12.6µM*	u	u	u	14.1µM*	-26.5
Cc1cccc(CNC(=O)Cn2ccc3cc(S(=O)(=O)N4CCC(C)CC4)ccc32)c1	-7.1%	x	7.3%	0.7%[46.1 µM]	-3.3%	14.5
O=S1(=O)CCOC[C@H](c2ccccc2)N1Cc1ccc(Cl)c(Cl)c1	i	x	x	x	-20.3%	x
CC1(C)Cc2c(C#N)c(SCC(=O)c3ccccc3)nc(N3CCOCC3)c2CS1	-32.3%	-28.8%	-11.9%	17.8µM*	-18.2%	18.3
